Experimental findings from PubChem BioAssay (Tox21) are described below.

Unmarked numbers belong to inactive results. Active and inactive are the calls of the source. The call rests on the fitted dose curve; in most records, active means well fitted curve in the direction sought with a large enough effect in the repeat runs; inconclusive means weak or mixed curves; inactive means flat fitted curve, though single readings scatter.
On the % scale 0 is the no-effect control and ±100 the full control effect.

The experiment in a line: qHTS assay to test for compound auto fluorescence at 460 nm (blue) in HEK293 cells (AID 720678). The conditions noted are these: blue autofluorescence 405/460 nm; series mostly up to 91.3 µM; fluorescence, % of triamterene: at the top concentration. The text has this: National Center for Advancing Translational Sciences [NCATS]
NIH Chemical Genomics Center [NCGC]
U.S. Environmental Protection Agency [EPA]
National Institutes of Environmental Health Sciences [NIEHS]
National Toxicology Program [NTP]
U.S. Food and Drug Administration [FDA]
Compound auto fluorescence often interferes with screening of the compound library against various biological targets and signaling pathways. Some of these compounds may have fluorophoric properties. Such properties may interfere with the assay outputs resulting in false positives and/or negatives. To decrease such complications and ensure the compound activities are relevant in terms of biological response, the Tox21 10K compound library was screened for auto fluorescence.
From the fluorophores used as reporter signals in our screening assays, the auto fluorescence equivalencies of compounds against three fluorophores have been evaluated: Triamterene, Fluorescein and Rose Bengal sodium for blue, green and red fluorescence, respectively. The fluorescence intensities were measured using Excitation/Emission wavelengths at 405/460nm, 485/535nm and 540/590nm for blue, green and red labels, respectively. This assay includes the blue fluorescence data.
Tox21 Assay Protocol Summary:
2,000 HEK293 cells in 5 uL of culture medium containing 10% dialyzed FBS per well were dispensed into black wall/clear bottom 1536-well plates using a Multidrop Combi Dispenser (Thermo Scientific). The assay plates were incubated for 4-5 hr at 37C to allow cell attachment to the well bottom, followed by the transfer of 23 nL compound or DMSO vehicle by a pintool work station (Kalypsys, San Diego, CA). After the assay plates were incubated overnight at 37C and 5% CO2, fluorescence intensities in the assay plates were measured by an Envision (PerkinElmer, Shelton, CT) plate reader using three labels for measuring blue, green and red fluorescence at […] 460, 535 and 590nm respectively.
In general terms: qHTS replaces the single test concentration by a dilution series.
`CCC1(c2ccccc2)C(=O)NC(=O)NC1=O`: the outcome was inactive.
As to `O=P(O)(Oc1ccccc1)Oc1ccccc1`, the “fluorescence, % of triamterene” value is -0.0607%.
`CCN(CC)c1nc(C)cc(OP(=S)(OC)OC)n1`: the “fluorescence, % of triamterene” value was -0.25%.
As for `CCOC(=O)/C=C(C)/C=C/C[C@@H](C)CCCC(C)C`, the molecule was called inactive.
Consider `CC(C1CC1)C(O)(Cn1cncn1)c1ccc(Cl)cc1` (stereo not given), for which the “fluorescence, % of triamterene” value was 0.0293%.
Still for that read-out and setting: the value for `O=[N+]([O-])c1cccc2cccnc12` was -0.128% [at 95.7 µM]; that for `CCCCc1c(C)nc(NCC)[nH]c1=O` was 0.0463%.
On the same count and under the same terms, the value for `O=CNC(N1CCN(C(NC=O)C(Cl)(Cl)Cl)CC1)C(Cl)(Cl)Cl` (stereo not given) was -0.0332%; that for `CCN(CC)CCOC(=O)C(C)(c1ccccc1)c1ccccc1` was -0.0049% [at 46 µM]; that for `CN1C(=S)CN=C(c2ccccc2)c2cc(Cl)ccc21` was 0.077% [at 46 µM].
Same read-out and setting: the value for `C[C@]12CC[C@H]3[C@@H](CC=C4C[C@@H](O)CC[C@@]43C)[C@@H]1CC[C@@H]2O` was 0.0871% [at 46 µM]; that for `CNC(=O)Oc1ccccc1C1OCCO1` was 0.0182%.
For the molecule `CC(C)CC(N(C)C)C1(c2ccc(Cl)cc2)CCC1` (stereo not given), the “fluorescence, % of triamterene” value is -0.212% [at 46 µM].
With `CN/C(=N\[N+](=O)[O-])NCC1CCOC1` (stereo not given), the “fluorescence, % of triamterene” value was -0.0067%.
On the same count and under the same terms, the result for `COc1ncc(F)c2nc(S(=O)(=O)Nc3c(F)cccc3F)nn12` reads -0.0576%.
For the molecule `[O]=[Cd]`, the molecule was called inactive.
`COc1cc(C[C@@H](C)N)c(OC)cc1C`: the “fluorescence, % of triamterene” value is 0.0269% [at 95.7 µM].
Still for that read-out and setting: the result for `COC(=O)c1ccccc1S(=O)(=O)NC(=O)Nc1nc(C)cc(C)n1` reads -0.0069%; that for `COc1cccc2c1cc([N+](=O)[O-])c1c(C(=O)O)cc3c(c12)OCO3`, -0.325%; that for `BrCCCCCCBr`, -0.136%.
Regarding `Nc1cc(Cl)ccc1O`, the “fluorescence, % of triamterene” value is 0.113%.
As for `COC(C)(C)C`, the “fluorescence, % of triamterene” value is -0.227%.
As to `CC(C)COP(=O)(OCC(C)C)OCC(C)C`, the “fluorescence, % of triamterene” value is 0.0118%.
Regarding `[Cl][Sn]([Cl])([Cl])[Cl]`, the “fluorescence, % of triamterene” value is -0.0208% [at 95.7 µM].
As for `C#C[C@]1(O)C=C[C@H]2[C@@H]3CCC4=CC(=O)CC[C@@H]4[C@H]3CC[C@@]21CC`, the “fluorescence, % of triamterene” value was -0.184% [at 46 µM].
The same measure, in the same setting: the value for `[As]#[In]` was -0.157%; that for `CNCC(=O)c1ccc(O)c(O)c1` was -0.0691% [at 46 µM]; that for `CC(C)(C)NCC(O)c1cc(Cl)c(N)c(Cl)c1` (stereo not given) was -0.119% [at 46 µM].
The same measure, in the same setting: the value for `O=[N+]([O-])c1cccc(O)c1` was -0.36%; that for `CCC/C(=N\OCC)C1=C(O)CC(CC(C)SCC)CC1=O` (stereo not given) was 0.0293%.
Same read-out and setting: the value for `Fc1ccc(C2(Cn3cncn3)OC2c2ccccc2Cl)cc1` (stereo not given) was -0.262%.
For `CCS(=O)(=O)C(C)(C)S(=O)(=O)CC`, the “fluorescence, % of triamterene” value is 0.0713% [at 46 µM].
Still for that read-out and setting: the result for `Cc1cnc[nH]1` reads 0.026%; that for `CC(C)CP(=S)(S)CC(C)C`, -0.005%; that for `N#CCBr`, 0.0433% [at 95.7 µM].
As for `C=CCC1=C(C)[C@@H](OC(=O)[C@@H]2[C@@H](C=C(C)C)C2(C)C)CC1=O`, the “fluorescence, % of triamterene” value is 0.0084%.
Consider `ClC(Cl)(Cl)C(Cl)(Cl)Cl`, for which the “fluorescence, % of triamterene” value is 0.0217% [at 95.7 µM].
Still for that read-out and setting: the value for `CCCCP(CCCC)CCCC` was 0.017%.
Still for that read-out and setting: the value for `CC(=O)CCc1ccc2c(c1)OCO2` was -0.0934%.
Still for that read-out and setting: the result for `CCOC(=O)N(C)C(=O)CSP(=S)(OCC)OCC` reads -0.0628%.
